Inconclusive results are not listed. A call without a number means that no potency is given here. Activity calls are given as the source filed them. The call rests on the fitted dose curve; in most records, active means well fitted curve in the direction sought with a large enough effect; inconclusive means small, poorly fitted or top-dose-only effect, or another doubt; inactive means no such curve, though single readings can be large; an effect the other way counts as inactive or inconclusive.
Legend:
[1] = OV-KATE Cancer Cell Toxicity qHTS against the NCATS CANVASS Library (AID 1347345); further: potency means the concentration at half of the fitted maximal effect
In short: (§1)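 Per well, 1000 cells; exposure 72 h with compound at 11 final concentrations; readout CellTiter-Glo luminescence.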

[2] = SW1088 Cancer Cell Toxicity qHTS against the NCATS CANVASS Library (AID 1347350); further: nearly all actives have a fitted effect of over 75% in size; further: potency means the concentration at half of the fitted maximal effect
In short: as §1

[3] = A2780 Cisplatin Sensitive Ovarian Cancer Cell Toxicity qHTS against the NCATS CANVASS Library (AID 1347353); further: potency means the concentration at half of the fitted maximal effect; nearly all actives have a fitted effect of over 60% in size
In short: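 750 cells/well, 4 h settle; 11-pt cpd titration; 72 h, 37 °C, 5% CO2; ATPLite 10 min RT; luminescence read.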

[4] = test system: NAD(P)H diaphorase (Clostridium kluyveri); test: Diaphorse counterscreen qHTS: Assay Interference Panel against the NCATS CANVASS Library (AID 1347362)
In short: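 Clostridium kluyveri diaphorase in PBS with 0.01% Tween-20 was preincubated 15 min at room temperature in the dark with compounds (11-point series). Resorufin fluorescence (ex 525/20, em 598/25) was read 5 min after adding resazurin/NADH.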

[5] = KB-3-1 Cancer Cell Toxicity qHTS against the NCATS CANVASS Library (AID 1347366); further: nearly all actives have a fitted effect of over 75% in size; further: potency means the concentration at half of the fitted maximal effect
In short: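 Luminescence from CellTiter-Glo (10 min, room temperature) measured KB-3-1 viability after 72 hr compound exposure at 37C. Cells were seeded at 500/well and tested in an 11-point series.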

[6] = G06 Cancer Cell Toxicity qHTS against the NCATS CANVASS Library (AID 1347368); further: potency means the concentration at half of the fitted maximal effect; nearly all actives have a fitted effect of over 60% in size
In short: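 ATP luminescence (CellTiterGlo) readout of cytotoxicity. Canine G06 glioma cells, 500/well, 72 hr incubation at 37C with compounds; bortezomib titration served as control.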

[7] = qHTS for ATAD5 Antagonist screened against the NCATS CANVASS Library (AID 1347370); further: nearly all actives have a fitted effect of over 65% in size; further: potency means the concentration at half of the fitted maximal effect
In short: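 HEK293T-ATAD5 luc reporter, 2000 cells/well; 5hr attach; cpd + 10 uM 5-FUrd; 16hr 37C, 5% CO2. Readouts: CellTiter-Fluor fluorescence (1hr), then Amplite luciferase luminescence (30min RT).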

[8] = biological target: Nuclear receptor subfamily 1 group I member 3 (Homo sapiens) (UniProt Q14994); test: qHTS for Constitutive Androstane Receptor (CAR) Agonist screened against the NCATS CANVASS Library (AID 1347373);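 further: every well also contained 1.5 µM PK11195 alongside the test compound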; further: potency means the concentration at half of the fitted maximal effect
In short: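 Luciferase read-out (ONE-Glo, 30 min RT) of CYP2B6-2.2kb promoter activity in double-stable HepG2-hCAR cells after 24hr compound exposure with 1.5uM PK11195 present; viability measured first by CellTiter-Fluor.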

[9] = qHTS for Hypoxia signaling pathway (HIF-1) antagonists against the NCATS CANVASS Library (AID 1347374);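 further: HRE-bla ME-180 cells stimulated with cobalt chloride to stabilize HIF-1alpha; series mostly up to about 38 µM; nearly all actives have a fitted effect of over 60% in size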
In short: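 Beta-lactamase reporter under HRE control in ME-180 cells; CoCl2 stimulus (60 uM solution as added), compounds 11-pt qHTS, 17 h 37C. CCF4 dye 2 h RT, 460/530 nm emission. CellTiter-Glo viability in same wells.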

[10] = qHTS for Hypoxia signaling pathway (HIF-1) agonists against the NCATS CANVASS Library (AID 1347375)
In short: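 Read-out: beta-lactamase FRET (CCF4-AM, ex 405, em 460 and 530 nm) after 2 h at room temperature. ME-180 cells stably carrying HRE-bla were treated 17 h at 37C with compounds in an 11-point concentration series.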

[11] = DH5-alpha competent E. coli microbial cell viability qHTS against the NCATS CANVASS Library (AID 1347377); details: outcome: dose series up to 46.1 µM unless noted
In short: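 Luminescent ATP read-out (BacTiter-Glo, 20 min RT) after overnight 37C culture of DH5-alpha E. coli with compounds; daunomycin control at 0.2 nM–9.2 uM final.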

[12] = qHTS for Inflammasome Signaling Inhibitors: IL-1-beta AlphaLISA screen against the NCATS CANVASS Library (AID 1347379);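 further: human THP-1 cells primed with LPS then triggered with ATP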
In short: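 THP-1, 1 hr compound pre-incubation, then LPS 250 ng/mL + ATP 1.25 mM (final); 16 hr total with compound; IL-1B AlphaLISA, ex 680/em 615 nm; 11-point qHTS, up to 57.5 uM final.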

[13] = qHTS assay for small molecule disruptors of mitochondrial membrane potential screened against the NCATS CANVASS Library (AID 1347389); further: series mostly up to about 46 µM; nearly all actives have a fitted effect of over 60% in size
In short: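 Red/green fluorescence ratio read-out: J-aggregates ex 540/em 590 nm, monomers ex 490/em 535 nm. HepG2, 1 hr compound treatment, then 30 min Mito-MPS dye at 37C. 11-pt qHTS concentration series.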

[14] = qHTS for inhibitors of ER calcium dysfunction: SERCaMP assay screened against the NCATS CANVASS Library (AID 1347393); further: nearly all actives have a fitted effect of over 40% in size; further: potency means the concentration at half of the fitted maximal effect
In short: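 qHTS in SH-SY5Y reporter cells: 16 h compound pretreatment, 4 h thapsigargin, then secreted Gaussia luciferase measured by luminescence.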

[15] = qHTS for inhibitors of Wild type Zika virus screened against the NCATS CANVASS Library (AID 1347396);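 further: ATP luminescence of surviving cells so rescue from viral cell killing; series mostly up to about 46 µM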
In short: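 Using ATP-based luminescence (CellTiter Glo), this screen scores rescue of Vero 766 cells from wild-type Zika killing at 72 h post-infection. Compounds are tested in a concentration series.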

[16] = UWB1.289-WTBRCA1 Cancer Cell Toxicity qHTS against the NCATS CANVASS Library (AID 1347354)
In short: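 1000 cells/well, 4 h pre-incubation 37 °C/5% CO2; 11-pnt titration; 72 h; CellTiter-Glo 15 min RT, luminescence.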

[17] = J3T Cancer Cell Toxicity qHTS against the NCATS CANVASS Library (AID 1347371);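 further: J3T is a canine glioma cancer cell line seeded at 500 cells per well; series mostly up to about 46 µM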
In short: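 Dog glioma J3T, 500 cells/well; cpd 11-pt qHTS; 72 hr, 37C/5% CO2; CellTiterGlo ATP luminescence readout.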

[18] = qHTS for activators of Nrf2/ARE signaling pathway screened against the NCATS CANVASS Library (AID 1347391); further: nearly all actives have a fitted effect of over 60% in size; further: potency means the concentration at half of the fitted maximal effect
In short: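 HepG2 ARE-bla; cpd 11-pt qHTS, 16 h 37C/5% CO2; CCF4 substrate 2 h RT; read ex 405 / em 460 + 530 nm. Viability by CellTiter-Glo luminescence, 30 min RT.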

[19] = Redox Reaction Profiling qHTS: Assay Interference Panel against the NCATS CANVASS Library (AID 1347401)
In short: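 Quantitative HTS over an 11-point series was run in HEPES pH 7.3 with 50 mM NaCl, 200 uM DTT and 5 uM resazurin. Initial and 15-min resorufin fluorescence readings were taken.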

Sequence of Nuclear receptor subfamily 1 group I member 3 (Homo sapiens) (Q14994 whole entry, looked up): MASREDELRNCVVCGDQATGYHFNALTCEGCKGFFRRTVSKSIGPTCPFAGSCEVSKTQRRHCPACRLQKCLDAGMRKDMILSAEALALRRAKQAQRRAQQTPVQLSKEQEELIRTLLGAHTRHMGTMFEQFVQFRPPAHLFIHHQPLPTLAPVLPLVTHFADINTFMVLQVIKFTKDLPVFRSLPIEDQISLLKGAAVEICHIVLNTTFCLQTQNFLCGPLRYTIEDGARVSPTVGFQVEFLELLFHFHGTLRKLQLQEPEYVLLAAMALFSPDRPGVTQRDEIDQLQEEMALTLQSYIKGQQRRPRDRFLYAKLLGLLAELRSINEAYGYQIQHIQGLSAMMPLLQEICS

Row | SMILES | Potency [1] | Potency [2] | Potency [3] | Potency [4] | Potency [5] | Potency [6] | Potency [7] | Potency [8] | Potency [9] | outcome [10] | outcome [11] | Potency [12] | Potency [13] | Potency [14] | outcome [15] | Potency [16] | Potency [17] | Potency [18] | Potency [19]
1 | COc1cc(C2C3=C(Cc4cc5c(cc42)OCO5)C(=O)OC3)cc(OC)c1OC (centres undefined) | inactive | inactive | 83.3 nM (active) | inactive | 105 nM (active) | 0.0935 µM (active) | inactive | inactive | inactive | inactive | inactive | inactive | inactive | inactive | inactive | – | – | – | –
2 | COc1cc2oc3ccccc3c(=O)c2cc1OC | inactive | inactive | – | inactive | inactive | – | inactive | 38.2 µM (active) | inactive | inactive | inactive | – | inactive | – | inactive | inactive | inactive | 3.41 µM (active) | inactive
3 | CC[C@@H]1[C@H](C)[C@H](c2cc(OC)c(OC)cc2OC)[C@@H](C)[C@H](c2cc(OC)c(OC)cc2OC)[C@]12C=C(OC)C(=O)C=C2OC | – | 21.1 µM (active) | – | – | – | – | 23.4 µM (active) | inactive | – | – | – | – | – | – | – | inactive | inactive | inactive | inactive
4 | C=C1C(=O)O[C@H]2[C@H]1CCC(C)=C1CC[C@@](C)(O)[C@@H]12 | 11.8 µM (active) | 14.9 µM (active) | 4180 nM (active) | inactive | – | 16.6 µM (active) | – | inactive | – | – | inactive | 9.68 µM (active) | – | 2.72 µM (active) | inactive | – | – | 0.186 µM (active) | inactive

— PubChem BioAssay (NCATS)
